Inconclusive results are not listed. Entries that show only a call come without a potency. The source made the active and inactive calls. Calls follow the shape of the dose curve; as a rule, active = well fitted cell-killing curve with a large enough effect in the repeat runs; inconclusive = weak or mixed curves, or effect the other way; inactive = flat fitted curve, though single readings scatter.
Assay: qHTS RealTime-Glo MT Cell Viability Assay in HEK293 cells - 0 hour (AID 1224880); also: top concentration of the series differs between compounds; nearly all actives have a fitted effect of over 45% in size
Conditions: RealTime-Glo luminescence; series mostly up to 76.8 µM
Source text: U.S. Tox21 Program National Center for Advancing Translational Sciences [NCATS] NIH Chemical Genomics Center [NCGC] U.S. Environmental Protection Agency [EPA] National Institutes of Environmental Health Sciences [NIEHS] National Toxicology Program [NTP] U.S. Food and Drug Administration [FDA] Tox21 Assay Overview: Measure of cell viability is critical in the cell-base assay. Analysis of cell viability is necessary for the characterization of cell responses to cytotoxic drugs and environmental stress. A RealTime-Glo MT Cell Viability Assay to monitor cell viability in real time of continues cell culture during 40 hours of compound treatment was used to screen Tox21 10K library compounds in Hek293 cells. The RealTime-Glo MT Cell Viability Assay is a nonlytic, homogeneous, bioluminescent method to measure cell viability in real time using a simple, plate-based method. The assay involves adding NanoLuc luciferase and a cell-permeant prosubstrate to cells in culture. Viable cells reduce the proprietary prosubstrate to generate a substrate for NanoLuc luciferase. This substrate diffuses from cells into the surrounding culture medium, where it is rapidly used by the NanoLuc Enzyme to produce a luminescent signal. The signal correlates with the number of viable cells, making the assay well suited for cytotoxicity studies.
Tox21 Assay Protocol Summary: The mixture of Hek293 cell suspension and reagents were dispensed at 600cells/6 ul/well in 1536-well tissue culture treated black solid bottom plates using a Multidrop dispenser. After the assay plates were incubated at a 37 C/5% CO2 incubator for 5 hours, 23 nL of compounds dissolved in DMSO, positive and negative controls was transferred to the assay plate by a pintool work station. The plates were incubated at 37 C for 40 hours. The luminescence intensity were measured at 0h, 8h, 16h, 24h, 32h and 40h time points using ViewLux plate reader during compound treatment.

| SMILES | Potency | activity change, negative = cytotoxicity |
| --- | --- | --- |
| CC(O)C1CCCCC1 (stereo not given) | inactive |  |
| CCOc1nc2cccc(C(=O)O)c2n1Cc1ccc(-c2ccccc2-c2nn[nH]n2)cc1 | inactive |  |
| CC[C@@H]1C[C@H](N(Cc2cc(C(F)(F)F)cc(C(F)(F)F)c2)C(C)=O)c2cc(C(F)(F)F)ccc2N1C(=O)OC(C)C | inactive |  |
| c1ccc(OCc2ccc(CCCN3CCOCC3)cc2)cc1 | inactive |  |
| COc1ccc(OC)c(OC)c1 | inactive |  |
| CC(=O)CC(=O)c1ccccc1 | inactive |  |
| CC(=O)c1ccc2c(c1)[C@H](NC(=O)c1ccc(F)cc1)[C@@H](O)C(C)(C)O2 | inactive |  |
| CCN(CC)CCOc1ccc2c(c1)C(=O)c1cc(OCCN(CC)CC)ccc1-2 | inactive |  |
| C=CC(=O)OCCOC(=O)CCC(=O)O | inactive |  |
| Cc1cc(CC(=O)O)c(C)n1-c1ccc(Cl)cc1 | inactive |  |
| CCN(CC)CCOC(=O)C1(c2ccccc2)CCCC1 | inactive |  |
| CCCCCOC(=O)c1ccc(O)cc1 | inactive |  |
| C=CCCCCCC | inactive |  |
| CCCCOCCOCCOCCOCCO | inactive |  |
| CCCCCCCCCCCCCCCC(=O)OC/C=C(C)/C=C/C=C(C)/C=C/C1=C(C)CCCC1(C)C | inactive |  |
| Cn1c(NCCN(CCO)CCCc2ccc([N+](=O)[O-])cc2)cc(=O)n(C)c1=O | inactive |  |
| NC(=S)N/N=C/c1cccnc1 | inactive |  |
| NC(N)=NN=C(/C=C/c1ccc([N+](=O)[O-])o1)/C=C/c1ccc([N+](=O)[O-])o1 | inactive |  |
| Cc1ccc(C(C)c2ccc(C)c(C)c2)cc1C | inactive |  |
| CCCCCCCC/C=C\CCCCCCCC(N)=O | inactive |  |

| SMILES | Potency | activity change, negative = cytotoxicity |
| --- | --- | --- |
| CN1CCC(OC(c2ccccc2)c2ccccc2)CC1 | inactive |  |
| N#Cc1cc2ccccc2c2ccccc12 | inactive |  |
| Cc1cccc(Oc2ccccc2)c1 | inactive |  |
| CCCCCCc1ccc(N)cc1 | inactive |  |
| CCCCOC(=O)c1ccccc1C(=O)OCC(CC)CCCC (stereo not given) | inactive |  |
| C=CC(=O)OCC(C)OCC(C)OCC(C)OC(=O)C=C (stereo not given) | inactive |  |
| CCCCCOC(=O)COc1cc(N2C(=O)C3=C(CCCC3)C2=O)c(F)cc1Cl | inactive |  |
| CCCCCCCCN(C)C | inactive |  |
| Nc1nc(N)c(-c2ccccc2)s1 | inactive |  |
| CN(C)CC[C@@H](c1ccc(Br)cc1)c1ccccn1 | inactive |  |
| C[C@@H](C1=C(CCN(C)C)Cc2ccccc21)c1ccccn1 | inactive |  |
| CCCCCc1ccc(N)cc1 | inactive |  |
| CC[C@H](C)[C@H](N)C(=O)O | inactive |  |
| CCCCCCCCC(CO)CCCCCC (stereo not given) | inactive |  |
| COCCOCCOCCOCCOC | inactive |  |
| CNS(=O)(=O)Cc1ccc2[nH]cc(CCN(C)C)c2c1 | inactive |  |
| O=C(CCN1CCN2CCCC2C1)N1c2ccccc2Sc2ccc(Cl)cc21 (stereo not given) |  | -6.17% [at 15.8 µM] (inactive) |
| NCCCN(CCO)CCO | inactive |  |
| O=S1(=O)N=C(O)c2ccccc21 | inactive |  |
| NCc1ccccc1 | inactive |  |
